# Results: PubChem BioAssay (EPA / NIEHS)
# Where “and” joins values, the source holds several entries; their conditions need not be identical. Identical values can stand only once. Inconclusive results are not listed. Some structures have more than one record in an assay (separate samples or runs), and their calls can disagree. Calls of active or inactive are those of the source. Rule for the calls: active = hit-call score of the fitted dose curve at least 0.9, where 1 is the maximum; inconclusive = response in the unintended direction; inactive = score below 0.9.
# Key:
# [1] = molecular target: Nuclear receptor subfamily 1 group I member 2 (Mus musculus) (UniProt O54915); assay: ATG_mPXR_XSP1: Attagene TRANS-FACTORIAL Multi-Species (XSP1) HepG2 Assay for mouse Pregnane X Receptor (PXR) (AID 2283803)
# Summary of the method: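 Transiently transfected HepG2 cells expressing a receptor-Gal4 chimera drive a GAL4-UAS reporter; 3 nM 6-alpha-fluorotestosterone included. Reporter mRNA read 24 h post-dose by RT-PCR and capillary electrophoresis; gain of signal relative to DMSO.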
# [2] = molecular target: frog Thyroid hormone Receptor alpha (TRa), thra-a (gene 397942) (UniProt P15204); assay: ATG_frTRa_XSP1: Attagene TRANS-FACTORIAL Multi-Species (XSP1) HepG2 Assay for frog Thyroid hormone Receptor alpha (TRa) (AID 2283804)
# Summary of the method: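 Reporter transcript induction, measured by RT-PCR with 6-FAM labelling and capillary electrophoresis, 24 hr after dosing transiently transfected HepG2 cells expressing a frog TRa-GAL4 fusion; medium contained 3 nM 6-alpha-fluorotestosterone; increase over DMSO scored.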
# [3] = system: turtle Thyroid Hormone Receptor, alpha (TRa), gene 101949057; assay: ATG_trTRa_XSP1: Attagene TRANS-FACTORIAL Multi-Species (XSP1) HepG2 Assay for turtle Thyroid Hormone Receptor, alpha (TRa) (AID 2283806)
# Summary of the method: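 After 24 h chemical exposure, reporter transcripts were measured by RT-PCR with fluorescent primer extension, HpaI digestion and capillary electrophoresis. Cells were transiently transfected HepG2 expressing exogenous NR-Gal4 chimeras; medium contained 3 nM 6-alpha-fluorotestosterone; fitted upward relative to DMSO.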
# [4] = molecular target: zebrafish Thyroid Hormone Receptor beta (TRb), thrb (gene 30607) (UniProt Q9PVE4); assay: ATG_zfTRb_XSP1: Attagene TRANS-FACTORIAL Multi-Species (XSP1) HepG2 Assay for zebrafish Thyroid Hormone Receptor beta (TRb) (AID 2283809)
# Procedure: ATG_XSP1_multi-species_TRANS is a cell-based, multiplexed assay created by modifying the existing Attagene TRANS-FACTORIAL system to include a panel of nuclear receptors from some or all the following species: human (Homo sapiens), mouse (Mus musculus), frog (Xenopus laevis), zebrafish (Danio rerio), chicken (Gallus gallus), and turtle (Chrysemys picta). The ECOTOX-FACTORIAL format uses HepG2, a human liver cell line, with measurements taken at 24 hours after chemical dosing in a 24-well plate. Xsp1 included 3 nM 6-alpha-fluorotestosterone to partially stimulate the androgen receptor.ATG_zfTRb_XSP1 is one of 29 assay components measured or calculated from the ATG_XSP1_multi-species_TRANS assay. It is designed to make measurements of mRNA induction, a form of inducible reporter, as detected with fluorescence intensity signals by Reverse transcription polymerase chain reaction (RT-PCR) and Capillary electrophoresis technology.The assay endpoint ATG_zfTRb_XSP1 was analyzed in the positive analysis fitting direction relative to DMSO as the negative control and baseline of activity. […] Furthermore, this assay endpoint can be referred to as a primary readout, because this assay has produced multiple assay endpoints where this one serves a reporter gene function. […]
# [5] = ATG_M_06_XSP2: Attagene TRANS-FACTORIAL Multi-Species (XSP2) HepG2 Assay for M06 Transcription Factor (Internal Marker) (AID 2283811);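 note: internal background marker reporter mRNA measured by RT-PCR and capillary electrophoresis; hits are increases in signal above the DMSO baseline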
# Summary of the method: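 Readout: fluorescent reporter-mRNA peaks by capillary electrophoresis after RT-PCR and HpaI digest, scored upward relative to DMSO. Transfected HepG2, 24 h chemical exposure, with 3 nM 6-alpha-fluorotestosterone and 1.5 nM norgestrel added.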
# [6] = system: turtle Estrogen Receptor (ERa), gene 101933533; assay: ATG_trERa_XSP2: Attagene TRANS-FACTORIAL Multi-Species (XSP2) HepG2 Assay for turtle Estrogen Receptor (ERa) (AID 2283812);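 note: actives raise reporter signal above DMSO so AC50 reflects agonist activity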
# Summary of the method: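 Readout is reporter mRNA quantified by RT-PCR with capillary electrophoresis after 24 h compound exposure, increase relative to DMSO. Uses transiently transfected human HepG2 liver cells carrying a chimeric turtle ERa-Gal4 receptor driving GAL4-UAS reporters.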
# [7] = molecular target: GAL4 Transcription Factor (Internal Marker), GAL4 (gene 855828) (UniProt P04386); assay: ATG_GAL4_XSP2: Attagene TRANS-FACTORIAL Multi-Species (XSP2) HepG2 Assay for GAL4 Transcription Factor (Internal Marker) (AID 2283814);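 note: GAL4 reporter mRNA background control in MRTU transfected cells not a receptor target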
# Summary of the method: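 Background-control readout: gain-of-signal fitted against DMSO. After 24 h exposure of transfected HepG2 (MRTU, GAL4-UAS reporters; 3 nM 6-alpha-fluorotestosterone, 1.5 nM norgestrel present), transcripts quantified by RT-PCR and capillary electrophoresis fluorescence.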
# [8] = molecular target: Estrogen receptor beta (Homo sapiens) (UniProt Q92731); assay: ATG_hERb_XSP2: Attagene TRANS-FACTORIAL Multi-Species (XSP2) HepG2 Assay for human Estrogen Receptor (ERb) (AID 2283813);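 note: actives raise reporter mRNA above DMSO so AC50 reflects agonist induction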
# Summary of the method: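 Transient TRANS reporter system in HepG2: after 24 h of chemical, RNA is reverse-transcribed, reporter cDNA amplified, FAM-labelled and sized by capillary electrophoresis. Induction of the human ERb-Gal4 reporter is measured relative to DMSO.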
# [9] = molecular target: zebrafish Estrogen Receptor (ER1), esr1 (gene 259252) (UniProt P57717); assay: ATG_zfER1_XSP2: Attagene TRANS-FACTORIAL Multi-Species (XSP2) HepG2 Assay for zebrafish Estrogen Receptor (ER1) (AID 2283816)
# Summary of the method: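 After 24 h compound exposure, RNA from transfected HepG2 cells was reverse-transcribed and reporter transcripts resolved by capillary electrophoresis. The TRANS format reads exogenous zebrafish ER1-Gal4 chimera activity on GAL4-UAS elements; gain of signal against DMSO.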
# [10] = system: turtle Androgen Receptor (AR), gene 101947425; assay: ATG_trAR_XSP2: Attagene TRANS-FACTORIAL Multi-Species (XSP2) HepG2 Assay for turtle Androgen Receptor (AR) (AID 2283815);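 for AC50: reporter mRNA from a Gal4 chimera of turtle AR measured by RT-PCR; potency for gain of reporter signal meaning activation above DMSO baseline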
# Summary of the method: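 Reporter transcripts were quantified via RT-PCR and capillary electrophoresis and fitted upward against DMSO. Transiently transfected human HepG2 cells carrying NR-Gal4 chimeras were exposed 24 h, with 3 nM 6-alpha-fluorotestosterone plus 1.5 nM norgestrel added.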
# Sequence of Estrogen receptor beta (Homo sapiens) (Q92731 whole entry, looked up, the tested form may be a part): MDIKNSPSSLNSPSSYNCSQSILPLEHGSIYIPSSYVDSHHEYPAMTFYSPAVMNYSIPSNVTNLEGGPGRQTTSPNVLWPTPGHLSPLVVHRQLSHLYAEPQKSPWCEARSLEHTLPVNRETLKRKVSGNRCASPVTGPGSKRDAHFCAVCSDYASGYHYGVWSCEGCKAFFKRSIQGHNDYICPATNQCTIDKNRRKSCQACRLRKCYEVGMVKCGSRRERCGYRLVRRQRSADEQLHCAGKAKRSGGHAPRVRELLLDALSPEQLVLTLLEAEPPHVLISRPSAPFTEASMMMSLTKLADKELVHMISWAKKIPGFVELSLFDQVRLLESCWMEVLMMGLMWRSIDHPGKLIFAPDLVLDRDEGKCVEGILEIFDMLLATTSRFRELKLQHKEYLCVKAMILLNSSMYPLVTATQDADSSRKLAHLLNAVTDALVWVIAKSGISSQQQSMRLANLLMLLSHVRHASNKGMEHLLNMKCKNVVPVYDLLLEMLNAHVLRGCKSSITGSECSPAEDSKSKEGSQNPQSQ
# Sequence of GAL4 Transcription Factor (Internal Marker), GAL4 (gene 855828) (P04386 whole entry, looked up, the tested form may be a part): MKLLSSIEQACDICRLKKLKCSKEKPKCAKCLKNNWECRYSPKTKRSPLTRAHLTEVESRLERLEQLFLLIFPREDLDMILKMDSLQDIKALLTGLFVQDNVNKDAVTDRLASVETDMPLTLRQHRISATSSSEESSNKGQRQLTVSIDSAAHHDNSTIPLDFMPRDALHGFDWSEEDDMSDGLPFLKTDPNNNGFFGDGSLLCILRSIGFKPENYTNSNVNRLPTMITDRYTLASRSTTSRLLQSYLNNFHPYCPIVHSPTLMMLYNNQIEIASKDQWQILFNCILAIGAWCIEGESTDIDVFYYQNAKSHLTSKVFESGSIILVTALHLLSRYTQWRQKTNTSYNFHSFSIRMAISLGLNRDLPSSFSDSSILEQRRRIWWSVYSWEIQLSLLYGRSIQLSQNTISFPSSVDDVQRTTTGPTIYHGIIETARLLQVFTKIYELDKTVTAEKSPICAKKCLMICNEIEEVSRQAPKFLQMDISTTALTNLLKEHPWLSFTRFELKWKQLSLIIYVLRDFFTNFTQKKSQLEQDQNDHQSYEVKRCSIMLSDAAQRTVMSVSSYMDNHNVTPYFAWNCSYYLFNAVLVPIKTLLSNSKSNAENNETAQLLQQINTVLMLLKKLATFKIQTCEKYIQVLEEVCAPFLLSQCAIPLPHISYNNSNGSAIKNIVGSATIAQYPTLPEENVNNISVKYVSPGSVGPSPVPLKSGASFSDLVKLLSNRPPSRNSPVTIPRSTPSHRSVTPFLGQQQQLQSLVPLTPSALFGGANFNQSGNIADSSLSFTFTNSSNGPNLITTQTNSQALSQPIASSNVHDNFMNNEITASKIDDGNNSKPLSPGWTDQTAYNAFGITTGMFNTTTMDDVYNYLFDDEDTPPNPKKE
# Sequence of zebrafish Estrogen Receptor (ER1), esr1 (gene 259252) (P57717 whole entry, looked up, the tested form may be a part): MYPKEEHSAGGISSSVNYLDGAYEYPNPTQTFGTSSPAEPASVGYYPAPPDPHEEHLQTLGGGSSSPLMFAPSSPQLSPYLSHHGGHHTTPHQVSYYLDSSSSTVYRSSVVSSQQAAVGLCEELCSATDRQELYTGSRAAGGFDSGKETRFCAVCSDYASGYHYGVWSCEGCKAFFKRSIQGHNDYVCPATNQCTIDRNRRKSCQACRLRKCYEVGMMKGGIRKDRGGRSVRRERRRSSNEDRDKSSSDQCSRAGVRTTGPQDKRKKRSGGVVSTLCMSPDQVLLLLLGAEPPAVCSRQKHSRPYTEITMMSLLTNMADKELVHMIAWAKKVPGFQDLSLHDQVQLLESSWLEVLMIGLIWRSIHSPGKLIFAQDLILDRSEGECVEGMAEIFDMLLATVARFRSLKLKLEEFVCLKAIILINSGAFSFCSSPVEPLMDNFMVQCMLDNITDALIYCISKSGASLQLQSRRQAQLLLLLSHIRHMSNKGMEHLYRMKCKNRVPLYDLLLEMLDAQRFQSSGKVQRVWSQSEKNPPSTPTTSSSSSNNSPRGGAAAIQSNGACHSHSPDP
# Sequence of zebrafish Thyroid Hormone Receptor beta (TRb), thrb (gene 30607) (Q9PVE4 whole entry, looked up): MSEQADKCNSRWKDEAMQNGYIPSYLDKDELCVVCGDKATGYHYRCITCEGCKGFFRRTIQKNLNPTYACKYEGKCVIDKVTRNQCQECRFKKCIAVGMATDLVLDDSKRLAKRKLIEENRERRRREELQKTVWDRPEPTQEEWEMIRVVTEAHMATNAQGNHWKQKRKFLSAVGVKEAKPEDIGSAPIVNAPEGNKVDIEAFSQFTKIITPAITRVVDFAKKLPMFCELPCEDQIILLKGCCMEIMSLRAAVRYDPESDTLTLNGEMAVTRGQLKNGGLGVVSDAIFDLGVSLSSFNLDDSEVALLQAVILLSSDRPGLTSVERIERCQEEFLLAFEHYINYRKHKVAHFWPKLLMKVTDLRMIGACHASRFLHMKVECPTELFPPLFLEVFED
# Sequence of Nuclear receptor subfamily 1 group I member 2 (Mus musculus) (O54915 whole entry, looked up, the tested form may be a part): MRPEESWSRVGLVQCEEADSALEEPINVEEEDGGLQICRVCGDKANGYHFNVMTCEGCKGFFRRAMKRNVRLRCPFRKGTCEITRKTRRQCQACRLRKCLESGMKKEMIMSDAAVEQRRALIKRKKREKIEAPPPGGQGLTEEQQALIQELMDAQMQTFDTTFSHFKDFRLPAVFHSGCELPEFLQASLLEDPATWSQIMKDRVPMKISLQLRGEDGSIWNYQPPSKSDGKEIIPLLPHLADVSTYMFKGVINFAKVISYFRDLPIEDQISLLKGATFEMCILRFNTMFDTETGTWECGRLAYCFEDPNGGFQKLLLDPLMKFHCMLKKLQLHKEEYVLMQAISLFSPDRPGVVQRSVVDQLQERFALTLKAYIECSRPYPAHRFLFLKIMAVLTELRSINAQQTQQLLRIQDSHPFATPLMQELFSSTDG
# Sequence of frog Thyroid hormone Receptor alpha (TRa), thra-a (gene 397942) (P15204 whole entry, looked up, the tested form may be a part): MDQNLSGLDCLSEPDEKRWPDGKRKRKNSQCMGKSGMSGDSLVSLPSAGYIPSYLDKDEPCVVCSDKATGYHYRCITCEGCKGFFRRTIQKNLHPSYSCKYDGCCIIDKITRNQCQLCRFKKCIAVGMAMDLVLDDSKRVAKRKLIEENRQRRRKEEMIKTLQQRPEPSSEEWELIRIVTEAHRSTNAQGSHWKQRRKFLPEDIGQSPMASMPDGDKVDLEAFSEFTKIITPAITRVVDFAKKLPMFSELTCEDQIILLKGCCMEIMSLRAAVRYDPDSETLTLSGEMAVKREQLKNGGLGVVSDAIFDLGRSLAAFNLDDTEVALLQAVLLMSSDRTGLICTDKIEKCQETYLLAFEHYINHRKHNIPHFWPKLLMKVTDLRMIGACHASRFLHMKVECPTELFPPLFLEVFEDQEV
structure (smiles),measurement,setting,value
CC(C)(C)NC(=O)[C@H]1CC[C@H]2[C@@H]3CC[C@H]4NC(=O)C=C[C@]4(C)[C@H]3CC[C@]12C,AC50,[1],3.8 µM (active)
same,outcome,[2],inactive
same,outcome,[3],inactive
same,outcome,[4],inactive
same,outcome,[5],inactive
same,outcome,[6],inactive
same,outcome,[7],inactive
COc1ccc(C(=O)c2ccccc2)c(O)c1,outcome,[5],inactive
same,AC50,[6],4.74 µM (active) and 26.3 µM (active)
same,AC50,[8],26.8 µM (active)
same,outcome,[8],inactive
same,outcome,[7],inactive
same,AC50,[9],11 µM (active) and 16.7 µM (active)
CC(CCC(=O)O)(c1ccc(O)cc1)c1ccc(O)cc1,outcome,[5],inactive
same,outcome,[6],inactive
same,outcome,[8],inactive
same,outcome,[7],inactive
same,outcome,[10],inactive
same,AC50,[9],134 µM (active)
same,outcome,[9],inactive
O=C(O)/C=C/c1ccccc1,outcome,[6],inactive
C=C1C[C@H]2[C@@H]3C=C(C)C4=CC(=O)CC[C@]4(C)[C@H]3CC[C@]2(C)[C@@]1(OC(C)=O)C(C)=O,outcome,[7],inactive
same,outcome,[9],inactive
Oc1ccc(-c2ccccc2)c(Cl)c1,AC50,[6],4.73 µM (active) and 2.56 µM (active)
same,AC50,[8],8.87 µM (active) and 8.92 µM (active)
same,AC50,[9],17.3 µM (active) and 20.1 µM (active)
Oc1ccccc1Cc1ccccc1O,outcome,[5],inactive
same,AC50,[6],26.9 µM (active)
same,outcome,[6],inactive
same,AC50,[8],8.23 µM (active) and 7.6 µM (active)
same,outcome,[7],inactive
same,AC50,[9],58.4 µM (active) and 100 µM (active)
N#Cc1ccc(C2CCCc3cncn32)cc1 (stereo not given),outcome,[5],inactive
same,outcome,[6],inactive
same,outcome,[9],inactive
CCCCCCCCCCCCc1ccc(O)cc1,outcome,[5],inactive
same,AC50,[6],327 nM (active) and 57.8 nM (active)
same,outcome,[8],inactive
same,outcome,[7],inactive
same,AC50,[9],0.47 µM (active)
COc1ccc(-c2coc3cc(O)cc(O)c3c2=O)cc1,outcome,[5],inactive
same,AC50,[6],1.27 µM (active) and 161 nM (active)
same,AC50,[8],83.6 nM (active) and 65.3 nM (active)
same,AC50,[10],1.81 µM (active)
same,AC50,[9],4.02 µM (active) and 458 nM (active)
